Among the data in PubChem BioAssay (NCI) are growth values, retold here.

Each structure is given as a SMILES string. The panel holds about 83,000 compounds, 20% with a hit somewhere; the sample as a whole holds those more often.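 Each cell line was grown in a 96-well plate and treated with one concentration of compound for 48 hours. Values below 10 were considered active.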 Values without a mark were called inactive. Activity calls are given as the source filed them.

The subject of the experiment is IGROV1 ovarian. As to the kind of experiment: NCI-60 one-dose screen, 48 h (100 = growth as untreated, 0 = no growth, -100 = all killed). The following applies: 10 µM unless noted.
Regarding `COc1cc(NC(=O)NCc2ccco2)ccc1-c1ccc(NC(=O)NCc2ccco2)cc1OC`, the growth is 72.9%.

`COc1cnc2c(c1)C(=O)c1c-2n(CCCN2CCC(O)CC2)c(=O)c2cc(F)ccc12`: the growth is 1.69% (active). As for `CCOC(=O)C1=CCC(n2cc(C)c(=O)[nH]c2=O)O1` (centres undefined), the figure is 86.3%; as for `CCSc1nc(Nc2ccc(S(=O)(=O)Nc3ccon3)cc2)c(C#N)c(-c2cccc(Br)c2)n1`, 122%. As for `C[C@H]1O[C@@H](O[C@H]2[C@@H](O)C[C@H](O[C@H]3[C@@H](O)C[C@H](O[C@H]4CC[C@]5(C)C6C[C@@H](O)[C@]7(C)[C@@H](C8=CC(=O)OC8)CC[C@]7(O)C6CC[C@@H]5C4)O[C@@H]3C)O[C@@H]2C)C[C@H](O)[C@@H]1O` (some centres undefined), the figure is -38.4% (active). Take `Cc1ccc(NC(=O)c2sc3nc4c(cc3c2N)C(=O)CCC4)cc1`: the growth was 95.9%. In the case of `COc1ccc(-c2nnc3c4[nH]cnc4ncn23)c(OC)c1`, the growth is 45.8%. With `Cc1ccc(N/N=C(/C(=O)c2ccc(Cl)cc2)c2nc(C)cc(=O)[nH]2)cc1`, the growth is 7.59% (active). Consider `Cc1ccc(/C=C/C(=O)c2ccc(F)cc2)s1`, for which the growth is 83%.

Consider `CNNc1ncnc2c1cnn2-c1ccc(S(N)(=O)=O)cc1`, for which the growth was 104%. Regarding `OC(c1cc(-c2cccc(Cl)c2)nc2ccccc12)C1CCCCN1` (centres undefined), the growth is -61.7% (active). As to `COc1ccc2c(c1)sc1nc(-c3ccc(Br)cc3)cn12`, the growth is -23.9% (active). `COc1ccccc1NC(=O)c1sc2nc3c(cc2c1N)C(=O)CCC3`: the growth was 82.9%. As to `N#CC(C#N)C(C#N)C#N`, the growth was 112%.

Consider `COc1ccc(C2=NN(C(C)=O)C(c3c(C)nn(-c4ccccc4)c3N3CCOCC3)C2)cc1` (centres undefined), for which the growth was 103%. In the case of `CCSc1nc(-c2ccco2)n2nc(-c3ccco3)cc2n1`, the growth is 82.9%.

As for `O=C(Nc1ccc2c(c1)C(=O)c1ccccc1-2)c1ccccc1`, the growth was 73.4%. As for `CN(C)c1ccc(-c2nc3ncc(Br)cc3o2)cc1`, the growth is 17%. For `c1ccc(COc2ccc(Nc3ncnc4c3cnn4-c3ccccc3)cc2)cc1`, the growth is 100%. As for `Cc1ccccc1NC(=O)N/C(N)=N/c1nc2ccccc2s1`, the figure is 14.7%; as for `Cc1ccc(C2=NNC(c3sc(Cl)nc3Cl)C2)cc1` (centres undefined), 80.6%. On to `N#Cc1ccccc1C#Cc1ccccc1C#Cc1ccc(OCCCCCCOc2ccc(C#Cc3ccccc3C#Cc3ccccc3C#N)cc2)cc1`, for which the growth is -19% (active). On to `C=CCN(/C=C/CN(CC=C)CC=C)CC=C`, for which the growth is 96.3%.

Take `C[C@@H]1CN(c2nc3c(cc2F)c(=O)c(C(=O)O)cn3C(C)(C)C)C[C@H](C)N1`: the growth is 121%. Consider `CCN(CC)c1ccc(N=C2C=CC(=O)C=C2NC(C)=O)cc1`, for which the growth is 96.7%.

For `COc1ccc(NS(=O)(=O)N2CCCCC2)cc1`, the growth is 110%. As for `COc1cc(/C=C2\CN(S(=O)(=O)c3ccc(C)cc3)C/C(=C\c3cc(CN4CCOCC4)c(O)c(OC)c3)C2=O)cc(CN2CCOCC2)c1O`, the figure is -17% (active); as for `Cc1ccc(C2=Nc3c(ccc4c(C)c(C)c(=O)oc34)OC2)cc1`, 98.5%.

For the molecule `NC(=O)c1cc(Cl)ccc1NC(=O)c1ccccc1-c1ccccc1`, the growth is 30%. As to `CC12CCC3C(=CCc4cc(O)ccc43)C1CCC2=O` (centres undefined), the growth is 107%. Regarding `CCOC(=O)OCC(=O)[C@@]1(O)CC[C@H]2[C@@H]3CCC4=CC(=O)CC[C@]4(C)[C@H]3[C@@H](O)C[C@@]21C`, the growth is 87.5%. With `O=C1NCCc2c1noc2-c1ccccc1`, the growth was 99.5%.

Take `O=C1C=CC(=O)N1c1ccccc1N1C(=O)C=CC1=O`: the growth was 95.3%. With `Cc1cnc2nc(-c3ccc(N(C)C)cc3)cn2c1`, the growth was -14.9% (active). As to `Cc1n(Cc2ccc3ccccc3c2)c2ccccc2[n+]1Cc1ccc2ccccc2c1`, the growth is -61.8% (active). As to `CC1C(=O)NC2=Nc3ccccc3C(=O)NN21` (centres undefined), the growth was 79.6%. Take `CC(C)N(Cc1ccccc1)c1c(S)ssc1=S`: the growth was -39.4% (active). Turning to `COc1cc(C2CC(c3ccc(C)cc3)=NN2C=O)ccc1OCCN(C)C` (centres undefined), the growth was 101%. `CCN(CC)CCSc1ncnc2c1cnn2-c1ccc(S(N)(=O)=O)cc1`: the growth was 96.5%.
